Assay results: PubChem BioAssay AID504937 (National Center for Advancing Translational Sciences (NCATS), 2011)
Screen size: about 340,000 compounds; about 20 (0.006%) were called active. Only a selection was taken, and actives are over-represented in it overall. Unmarked numbers belong to inactive results. Calls come from the whole dose curve; as a rule, active = well fitted inhibition curve with a large enough effect; inconclusive = small, poorly fitted or top-dose-only effect; inactive = no such curve, though single readings can be large or run the other way.

Target: Sphingomyelin phosphodiesterase (Homo sapiens) (UniProt P17405)
Sequence (P17405 47-631 limits assumed): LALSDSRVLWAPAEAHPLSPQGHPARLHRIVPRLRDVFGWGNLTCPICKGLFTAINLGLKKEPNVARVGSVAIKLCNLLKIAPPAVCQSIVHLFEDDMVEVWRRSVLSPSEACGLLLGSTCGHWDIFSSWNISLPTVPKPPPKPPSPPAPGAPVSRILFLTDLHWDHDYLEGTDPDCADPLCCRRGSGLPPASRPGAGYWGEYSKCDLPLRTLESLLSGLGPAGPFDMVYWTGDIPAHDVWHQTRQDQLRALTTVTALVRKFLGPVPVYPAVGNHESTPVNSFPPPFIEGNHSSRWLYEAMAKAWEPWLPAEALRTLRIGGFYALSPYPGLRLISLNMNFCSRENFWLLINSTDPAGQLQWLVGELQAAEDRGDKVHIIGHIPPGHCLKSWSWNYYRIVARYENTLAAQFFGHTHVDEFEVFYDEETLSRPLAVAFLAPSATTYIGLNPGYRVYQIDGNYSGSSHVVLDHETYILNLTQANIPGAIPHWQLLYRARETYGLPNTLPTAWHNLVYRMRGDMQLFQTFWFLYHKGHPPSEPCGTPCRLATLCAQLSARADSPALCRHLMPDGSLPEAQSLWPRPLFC
Test: Inhibitors of Secretory Acid Sphingomyelinase (S-ASM): qHTS
Details: placental ASM, HMU-PC fluorogenic substrate, 60 min; series mostly up to 57.5 µM; activity change, negative = inhibition: at the top concentration
Excerpt: Atherosclerosis is the underlying process for cardiovascular disease and thus is a major contributor to disease burden in the population. […] Thus, selective small molecule inhibitors of S-ASM should block LDL modification and reduce aortic LDL retention and may serve as new agents for the treatment of atherosclerosis. In a collaboration between National Heart, Lung, and Blood Institute and the NCGC a high-throughput amenable screen was developed to identify potent and selective small molecule inhibitors of S-ASM. This enzymatic, fluorescent screen uses an ASM enzyme preparation derived from human placenta and was tested against the NIH Molecular Libraries Small Molecule Repository (MLSMR). NIH Chemical Genomics Center [NCGC] NIH Molecular Libraries Probe Centers Network [MLPCN] MLPCN Grant: MH093173-01 Assay Submitter (PI): Alan Remaley, National Heart, Lung, and Blood Institute and Wei Zhen, NIH Chemical Genomics Center
Two microliters of ASM enzyme (1:150 dilution from stock) are dispensed in 1536-well plate. 23 nL of compound and control are pinned into assay plate using the Kalypsys pintool. The plates are then incubated for 10 minutes at ambient room temperature. Then, 2 uL of the flurogenic substrate, HMU-PC0, (9 uM final) are added to the plate. An incubation for 60 minutes takes place at 37 masculineC. After that, 4 uL of stop solution is added to raise the pH to 10 to end the kinetic reaction. Plate is read on ViewLux, with detection set at Ex = 386 (10) nm and Em = 447 (10) nm.

Compound	activity change, negative = inhibition [%]
COc1cccc(N(C(=O)c2ccn[nH]2)C2(C(=O)Nc3c(C)cccc3C)CCCCC2)c1	0.42
COc1cccc(NC(=O)N2CCC(NC(=O)C(Cc3cccc(C)c3)NC(C)=O)CC2)c1 (stereo not given)	3.08
O=S(=O)(c1ccc(F)cc1)N1CCN(C(=S)NCc2ccco2)CC1	0.335
Cc1cccc(C(=O)O)c1[N+](=O)[O-]	-0.0655
CC(C)Cn1c(SCC(=O)Nc2ccc(Cl)cc2F)nc(O)cc1=O	-4.26
CCOC(=O)C1(Cc2cccc(OC)c2)CCN(Cc2csc(C(C)=O)c2)CC1	-0.0302
COc1cc(OC)cc(C(=O)NCCSCc2ccc(Cl)cc2)c1	0.434
COC(=O)c1ccc(C2NC(=O)NC(C)=C2C(=O)N(C)C)cc1 (stereo not given)	3.7
CCOc1ccc(C(=O)N(Cc2ccc(N(C)C)cc2)C2CCS(=O)(=O)C2)cc1 (stereo not given)	-3.39
O=C(CCNC(=O)c1ccc([N+](=O)[O-])cc1)Nc1ccccc1N1CCOCC1	5.76
COc1ccc(CNC(=O)CN(C(=O)c2csnn2)c2cnc3ccccc3c2)cc1	21.4
COc1cccc(N2CCN(C(=O)Nc3ccc4c(c3)NC(=O)CO4)CC2)c1	-2.58
COCCNC(=O)CSc1nc2sccc2c(=O)n1-c1ccccc1	7.71
CC1CN(S(=O)(=O)c2ccccc2)C(C)CN1S(=O)(=O)c1ccccc1 (stereo not given)	0.844
CC(C)(C)NC(=O)NC(=O)COC(=O)CCC1CCCCC1	-1.67
Cc1c(NC(=O)CN(C)CC(=O)Nc2ccc(F)c(F)c2F)c(=O)n(-c2ccccc2)n1C	0.31
Cc1ccc(S(=O)(=O)c2c[nH]c3ccc(C)cc3c2=O)cc1	4.26
COC(=O)C1=C(C)N(C)C(C)=C(C(=O)OC)C1c1cccc(Br)c1	-20.8
Cc1ccc2[nH]c(C)c(CCNC(=O)NC3CCCCC3)c2c1	11.4
CCC(CC)C(=O)Nc1ccc(S(=O)(=O)Nc2nccs2)cc1	3.8
O=C(OCc1cc(Cl)ccc1OC(F)F)c1cccnc1	2.08
Cc1cc(OCC(=O)N(C)c2c(N)n(Cc3ccccc3)c(=O)[nH]c2=O)c(C(C)C)cc1Cl	4.87
COc1ccc(Cl)cc1C=CC=NNC(=O)c1ccncc1	1.72
COc1ccccc1C1CC(=O)n2c(nc(-c3ccccc3)c2-c2ccccc2)S1 (stereo not given)	-2.94
Cc1ccsc1/C=N/NC(=O)Cc1cc(=O)[nH][nH]1	0.0426

Compound	activity change, negative = inhibition [%]
CN(C(=O)c1ccccc1)c1nccnc1C#N	7.06
CCOc1ccc(N2C(=O)Nc3ccccc3C2(O)C(=O)NCc2ccco2)cc1 (stereo not given)	0.0783
O=C(NCC(=O)N(CC1CCCO1)C(C(=O)NC1CCCCC1)c1ccccc1)c1ccco1 (stereo not given)	-1.66
CCC1=NN(C(=O)Cc2ccc([N+](=O)[O-])cc2)C(O)(c2ccc(Br)cc2)C1 (stereo not given)	-4.46
CC(=O)N1CCc2ccc(N)cc21	3.14
O=C(c1ccc(F)cc1)N1CCC(C(=O)N2CCN(S(=O)(=O)c3ccccc3Br)CC2)CC1	2.48
CCC(=O)Nc1ccc(C(=O)CSc2nnc(CNc3ccc(Cl)cc3)o2)cc1OC	-3.49
COc1cccc(CNC(=O)CCN2C(=S)NC(C)(C)CC2C)c1 (stereo not given)	-1.55
COc1ccc(CN2CCOC2=O)cc1OC	-0.898
O=S(=O)(c1ccccc1)N1CCC(c2ccccc2)CC1	0.311
CCCn1c(C)cc(C(=O)COC(=O)c2c(C)nn(-c3ccccc3)c2C)c1C	-4.51
COc1ccc(N2C(=O)CCC(C(=O)N(C)C3CCCCC3)C2c2ccc(OC)c(OC)c2)cc1 (stereo not given)	2.46
CC(C)Cn1cnc2c1c(=O)n(CC(=O)NN)c(=O)n2Cc1ccccc1	-3.33
N#C/C(C(=O)N1CCOCC1)=C1/SC(Cc2ccc(F)cc2)C(=O)N1c1ccccc1 (stereo not given)	0.557
Cc1cccc(NC(=S)N(CCN(C)C)C(C)c2ccco2)c1 (stereo not given)	3.18
Cc1oc(C)c(C(=O)NCCCC(=O)O)c1C(=O)NCCCC(=O)O	3.69
CC[C@@]12C(=O)N(c3ccccc3)C(=O)N1[C@H](c1ccc(Br)cc1)[C@@H]1C(=O)N(C(C)(C)C)C(=O)[C@@H]12	-4.51
CCOC(=O)c1cc(-c2ccc(F)cc2)n(CC(=O)NCc2ccccn2)c1C	-2.49
CCC(C)N1C(=O)S/C(=C/c2ccc(Sc3nc4ccccc4[nH]3)o2)C1=O (stereo not given)	1.34
O=C(CCN1C(=O)[C@@H]2Cc3ccccc3CN2C1=O)NCc1ccccc1	2.58
COC(=O)c1ccc(Nc2ncnc3sccc23)cc1	1.35
Cn1cc(C2OC(=O)c3ccccc32)c2ccccc21 (stereo not given)	3.97
N#C[C@]1(S(=O)(=O)c2ccccc2)C[C@@H]2ON=C(c3cccc(Br)c3)[C@@H]2C1	0.801
CCc1ccc(NC(=O)C(=O)N/N=C(\C)CC(=O)NCCOC)cc1	2.25
COc1ccc(SCCN2CCN(CC(C)C)CCC2=O)cc1	-3.87
